From PubChem BioAssay
L929 necroptosis: L929 zVAD cell death inhibition; L929 zVAD necroptosis rescue, ATP luminescence, 24 h; with zVAD 60 µM; viability rescue, % at 10 µM; actives 0.38% (n = 220,000);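 active means activation, scaled between plate controls, above about 75%, limit read from the data; inactive means activation under that limit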;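 further: 0% = zVAD with DMSO and 100% = DMSO alone without zVAD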
Mcl1-Noxa inh: disrupts binding of human Mcl-1 to Noxa peptide; Q07820; TR-FRET Mcl-1/Noxa peptide binding, 2 h; inhibition, % at 21.7 µM; actives 1.5% (n = 220,000); AID 1022;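 active means compounds that cut the protein-peptide binding signal by more than 50% relative to plate controls in a single-dose test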;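 further: His-tagged Mcl-1 with rhodamine Noxa BH3 peptide and terbium anti-His antibody; 0% = Mcl-1 plus Noxa peptide wells and 100% = peptide-only wells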
Target sequence (Q07820 whole entry, looked up): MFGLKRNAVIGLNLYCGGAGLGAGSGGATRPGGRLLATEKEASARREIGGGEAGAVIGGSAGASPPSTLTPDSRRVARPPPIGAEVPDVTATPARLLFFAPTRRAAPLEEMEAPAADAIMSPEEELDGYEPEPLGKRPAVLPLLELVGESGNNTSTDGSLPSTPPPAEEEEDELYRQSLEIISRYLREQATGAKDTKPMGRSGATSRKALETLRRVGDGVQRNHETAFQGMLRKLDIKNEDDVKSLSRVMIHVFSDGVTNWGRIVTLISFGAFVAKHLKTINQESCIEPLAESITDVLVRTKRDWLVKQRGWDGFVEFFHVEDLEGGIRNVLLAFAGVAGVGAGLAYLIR
TNF necrop inh: TNF-alpha cell death inhibition in Jurkat FADD-/- cells; activation (protection from cell death), % at 10 µM; Jurkat FADD-/- TNF necroptosis rescue, ATP luminescence, 24 h; 0 = TNF only, 100 = no-TNF cells; actives 0.068% (n = 220,000);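 active means activation, meaning protection from cell death, of at least 50% relative to plate controls; inactive means activation below 50%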;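 further: necroptosis triggered by 40 ng/mL TNF-alpha added together with compound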
Mcl1 Bid PPI: disrupts binding of human Mcl-1 to Bid peptide. inhibition, % at 21.7 µM. TR-FRET Mcl-1/Bid-Dy647 peptide binding, 1536-well. actives 0.97% (n = 220,000). AID 1021. Q07820;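 active means compounds that cut the binding signal by more than half at the single screening dose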;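 further: His-tagged Mcl-1 with europium anti-His antibody binding Bid BH3 peptide; 0% = Mcl-1 plus peptide wells and 100% = peptide-only wells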
Mcl-1 Bim block: disrupts Bim peptide binding to human Mcl-1; AID 1009; inhibition, % at 10 µM; Q07820; actives 0.1% (n = 190,000); Bead-based flow cytometry, Bim peptide-Mcl-1 binding; in the data active means inhibition above about 40%;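 further: 0% = no compound tracer wells and 100% = peptide blocker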
m-calpain inh: calpain II (pig) inhibition. purified calpain II, fluorogenic peptide substrate, 30 min. inhibition, % at 16 µM. actives 0.37% (n = 220,000);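 active means inhibition above about 50%, limit read from the data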
Numbers without * were called inactive; . = no result shown. Sampled rows, rich in hits. Any-hit rate of the full collection: about 2.8%.

SMILES | L929 necroptosis | Mcl1-Noxa inh | TNF necrop inh | Mcl1 Bid PPI | Mcl-1 Bim block | m-calpain inh
COc1ccc(-c2onc3ccc(Cl)cc23)cc1OC | 75.0* | . | -5.9 | . | . | .
O=C(CN1CCCCC1)Nc1ccc(N2CCCCCC2)cc1 | 53.7 | 66.6* | 1.6 | 27.5 | 0.0 | -24.6
NC(N)=N/N=C/c1ccc(Cl)cc1Cl | -0.4 | -2.1 | -9.3 | 50.8* | . | -11.9
CC(C)CN(CC(C)C)C(=S)NC1CCCCC1 | 0.1 | 15.4 | 0.6 | 93.0* | -1.0 | 5.7
CCCCC1NC(=S)N(C2CCCCC2)C1=O (centres undefined) | 0.8 | 17.8 | 7.2 | -41.0 | -2.0 | 18.6
Nc1nnc(Cc2cccc(Br)c2)s1 | -0.9 | 15.9 | 0.1 | 1.2 | . | 17.2
CCNc1nc(NCC)nc(N/N=C/c2ccc(N(C)C)cc2)n1 | 0.0 | 3.8 | 5.8 | -47.2 | 0.0 | -224.3
CC(=O)N1CC=CC1(C)C(=O)O (centres undefined) | 5.8 | 16.1 | 0.4 | -6.6 | 0.0 | -4.2
COC(=O)c1ccccc1NC(=O)CSc1nnc(-c2cccc(NC(C)=O)c2)n1C | 0.0 | 12.8 | -2.9 | -33.4 | -3.0 | -10.0
CCCC(=O)OCCNc1cc(Sc2nc3ccccc3[nH]2)c2nonc2c1[N+](=O)[O-] | 1.8 | 51.8* | -11.4 | -62.2 | -1.0 | 6.9
CCOC(=O)c1ccc(S(=O)(=O)N2CCN(C3CCCC3)CC2)cc1 | 0.2 | 3.7 | 0.9 | -2.9 | 0.0 | -26.2
CCCCc1ccc(-n2nnnc2SCC(=O)Nc2cc(OC)c([N+](=O)[O-])cc2C)cc1 | 1.0 | -2.5 | 0.0 | 12.5 | -21.0 | 22.4
Cn1cnc2c(N3CCCCC3)nccc21 | -0.7 | -20.6 | -0.8 | -31.4 | 2.0 | -36.0
O=C1C2C3C=CC(CO)(O3)C2C(=O)N1c1ccccc1-c1ccccc1 (centres undefined) | 0.7 | 52.6* | 0.8 | 5.3 | -14.0 | -12.7
COc1ccc(-c2nc(-c3ccc(Br)o3)no2)cc1OC | 0.8 | 21.0 | 0.9 | 56.3* | 0.0 | 0.0
O=C(CSc1ccccn1)C12CC3CC(CC(C3)C1)C2 | 2.8 | 3.4 | -1.1 | -11.6 | 0.0 | 50.8*
CC(=O)OCc1c(F)c(F)c(-n2nc(C)cc2C)c(F)c1F | 0.3 | -19.2 | -2.8 | -0.2 | -2.0 | -20.4
O=C1CNC(=S)N1CCc1ccccc1Cl | 0.0 | 2.2 | 1.2 | -70.8 | . | -25.7
Cc1[nH]c2ccccc2c1/C=N/NC(=S)NCc1ccccc1 | 4.3 | 6.4 | -1.3 | -45.8 | -3.0 | 64.2*
CCCOC(=O)c1ccc(Oc2cn[nH]c2-c2ccc(OCC)cc2O)cc1 | 0.9 | 2.4 | 1.3 | -0.1 | -1.0 | 52.8*
Cc1nn(C)c(C)c1Nc1ccc(N2C(=O)C3CC=CCC3C2=O)cc1[N+](=O)[O-] (centres undefined) | -0.2 | 7.0 | 0.1 | -40.4 | -6.0 | 28.5
O=C(CSc1n[nH]c(=O)n1C1CC1)Nc1cc(Cl)ccc1Oc1ccccc1 | 1.4 | 13.4 | -11.2 | -6.5 | -1.0 | -32.9
NC(=O)[C@@H]1CCOc2c(I)cc([N+](=O)[O-])cc2C(=O)N[C@@H](CO)C(=O)NCC(=O)N1 | 5.6 | 5.2 | 1.8 | 3.2 | -1.0 | -24.0
O=C(NCCc1ccccc1)c1ccc2nc(-c3ccco3)c(-c3ccco3)nc2c1 | 0.6 | 103.0* | -8.6 | 55.8* | 8.0 | -33.2
CCO[C@@H]1OC(C(=O)N2CCN(Cc3ccccc3)CC2)=C[C@H](c2csc3ccccc23)[C@H]1CCCO | 0.8 | 4.2 | 2.0 | 12.4 | 0.0 | -9.1
SMILES | L929 necroptosis | Mcl1-Noxa inh | TNF necrop inh | Mcl1 Bid PPI | Mcl-1 Bim block | m-calpain inh
CCc1nnc(NS(=O)(=O)c2ccc(NC(=O)c3cc4ccccc4oc3=O)cc2)s1 | 0.4 | 64.3* | 0.4 | 7.5 | -7.0 | -8.4
CCOC(=O)C1CCN(S(=O)(=O)c2cc(Br)cc3c2N(C(=O)C2CC2)CC3)CC1 | 2.1 | 23.8 | 1.4 | -13.6 | -1.0 | 61.4*
COc1cccc(C2NC(=O)NC(C)=C2C(=O)Nc2ccc(C)cc2)c1OC (centres undefined) | 0.2 | -14.7 | 0.4 | -12.1 | 0.0 | -7.0
Cc1ccc(C)c(OCC(=O)Nc2ccc3c(c2)OCO3)c1C | 0.0 | -15.5 | -6.2 | 85.0* | -3.0 | -22.5
COc1cc2c(c(OC)c1O)C(=O)CO2 | -0.6 | 15.0 | -0.7 | -48.8 | . | 4.1
Cc1oc(-c2ccc(Cl)cc2)cc1-c1nn2c(-c3ccoc3C)nnc2s1 | 0.3 | 88.5* | -2.2 | 54.9* | 0.0 | -278.7
Cn1c(=O)n(CCc2ccccc2)c(=O)c2c1nc1n2CCCN1CCc1ccccc1 | 2.9 | 18.8 | -7.7 | 27.2 | 2.0 | 68.7*
CCOC(=O)CN(C(=O)CSc1nnc2c(n1)[nH]c1ccccc12)c1ccccc1 | 0.8 | 9.8 | 0.7 | -4.0 | 0.0 | 16.2
CC(NCc1ccc2c(c1)OCO2)C(=O)NC1CCCc2ccccc21 (centres undefined) | 0.8 | 18.9 | 2.1 | 69.3* | -2.0 | -24.4
Cc1cccc(N2CCN(C(=O)Cc3ccc(-n4c(=O)[nH]c5ccsc5c4=O)cc3)CC2C)c1 (centres undefined) | 0.3 | 8.1 | 1.7 | 93.3* | -6.0 | -22.1
O=C(NCc1cccnc1)c1ccccc1[N+](=O)[O-] | 1.3 | 15.5 | 0.6 | -8.7 | -4.0 | 3.2
Oc1c(C(c2ccc(Cl)cc2)N2CCCC2)cc(Cl)c2cccnc12 (centres undefined) | -0.9 | 21.6 | -11.7 | 73.3* | -1.0 | -62.5
O=C(NNC(=O)c1ccccc1Cl)c1ccccc1Cl | -0.5 | -14.6 | 0.3 | 95.4* | . | 10.9
Cc1ccc2cc(C#N)c(SCC(=O)NNC(=O)Cc3ccccc3)nc2c1 | 0.5 | -367.9 | 1.6 | -25.9 | -3.0 | 58.8*
CC(=O)N(c1ccccc1C)C1CCCC1 | 0.5 | 0.1 | 0.4 | -18.4 | 0.0 | -4.4
COc1ccc(N=C2S/C(=C\c3ccc(N4CCOCC4)o3)C(=O)N2CCc2c[nH]c3ccccc23)cc1 | 35.2 | 1.2 | -15.5 | -1.6 | -52.0 | -21.3
CCOc1ccc(C(=O)Nc2ccccc2-c2ccccc2)cc1Cl | -0.3 | -2.2 | -2.0 | -9.0 | -4.0 | -14.1
O=C(CN1C(=O)S/C(=C/c2cc(Br)cs2)C1=O)N1CCOCC1 | 0.2 | -8.9 | 0.1 | -4.5 | -1.0 | -32.6
Cn1nc(C(C)(C)C)cc1NC(=O)Nc1ccc(F)cc1F | 8.9 | -1.2 | 3.1 | 6.2 | . | 22.9
Cn1c(=O)c2cc(S(=O)(=O)Nc3cc(C(=O)O)cc(C(=O)O)c3)ccc2n(C)c1=O | -0.2 | 1.8 | -0.3 | -24.9 | 46.0* | 2.9
COc1cc([N+](=O)[O-])ccc1NC(=O)CCCOc1cccc(C)c1 | 0.7 | 5.1 | -4.0 | 5.8 | -1.0 | -7.9
